The source of these data is the supplement of paper PMC11150407.

Out of some 2,100 compounds screened, about 180 (8.6%) showed an effect of 50% or more. Shown is part of a subset that was picked to be rich in strong results.

The test system of the assay is MOLM1 and UCSD/AML1 (averaged). The assay can be described thus: cell viability relative to DMSO control (POC); higher = less growth inhibition. The note with it: 1 µM; 72 h. How it is done: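 Primary viability screen in the 3q26 EVI1-high AML cell lines MOLM1 and UCSD/AML1 (1.5e3 cells/well, 384-well), compounds at 1 uM for 72 h. ATP CellTiter-Glo read-out given as percent of viable cells over DMSO control (POC), averaged over duplicates. DMSO was the negative control and 5 uM etoposide the positive control. This mapping covers the MicroSource Spectrum and Selleck anticancer libraries (drug names).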
A word on the cell viability: it is a read-out of living cells in per cent, often relative to untreated cells. Turning to `C/C1=C\CCC(=O)C2CC(C)(C)C2CC1` (configuration not stated), the cell viability was 93.3%.

Take `Cc1cc(O)c2c(c1O)C(=O)c1c(O)cc(C)c(O)c1C2=O`: the cell viability was 94.1%.

As for `COc1c2ccoc2cc2oc(C)cc(=O)c12`, the cell viability turned out to be 104%.

For the compound `Cn1cnc2c(F)c(Nc3ccc(Br)cc3Cl)c(C(=O)NOCCO)cc21` [AZD6244 (Selumetinib)], the cell viability worked out at 15.5%.

Consider `C#CCCCCCCCCCCCC(O)CC(O)CO` (configuration not stated), for which the cell viability stood at 55.1%.

Take `CC1(C)C=Cc2cc3ccc(=O)oc3cc2O1`: the cell viability was found to be 107%.

On to `CN(C)CC(=O)OC[C@@H](O)[C@@H](O)[C@H](O)[C@@H](O)C(=O)O`, for which the cell viability turned out to be 108%.

In the case of `CNCc1ccc(-c2[nH]c3cc(F)cc4c3c2CCNC4=O)cc1`, the cell viability amounted to 89.1%.

Turning to `CC(C)Cn1cnc2c(N)nc3ccccc3c21` [Imiquimod], the cell viability was determined as 47.9%.

In the case of `Nc1c2ccccc2nc2ccccc12`, the cell viability turned out to be 65%.

Turning to `CCCCCCCCc1ccc(CCC(N)(CO)CO)cc1` [Fingolimod (FTY720)], the cell viability is 76.7%.

In the case of `CCCCCCCCCc1ccc(OCCOCCOCCOCCOCCOCCOCCOCCOCCO)cc1`, the cell viability was determined as 37.9%.

Regarding `CCCCOc1ccc(CC(=O)NO)cc1`, the cell viability stood at 115%.

On to `COc1ccc2c(c1)OC1(O)COc3cc(OC)c(OC)cc3C1=C2` (configuration not stated), for which the cell viability is 102%.

As to `CC1=CCc2c(cc3oc(C)cc(=O)c3c2O)OC1`, the cell viability was found to be 90.4%.

For `CCC(=O)O[C@H]1CC[C@H]2[C@@H]3CCc4cc(O)ccc4[C@H]3CC[C@]12C`, the cell viability amounted to 95.4%.

On to `COc1cc(NS(C)(=O)=O)ccc1Nc1c2ccccc2nc2ccccc12`, for which the cell viability worked out at 12.8%.

`CS(=O)(=O)Nc1ccc([N+](=O)[O-])cc1Oc1ccccc1`: the cell viability is 96.7%.

Consider `CC(=O)Oc1cc(C)c2c(c1C=O)Oc1c(c(C)c(OC(C)=O)c3c1C(OC(C)=O)OC3=O)OC2=O` (configuration not stated), for which the cell viability came out at 106%.

For the compound `CC1(C)C[C@@H]2C(=O)CC[C@H]3O[C@]3(C)CC[C@H]21`, the cell viability came out at 104%.

In the case of `CC(=O)O[C@@H]1C=C[C@]2(C)C(C[C@@H](OC(C)=O)[C@]3(C)C4=CC(=O)O[C@H](c5ccoc5)[C@@]4(C)CCC23)C1(C)C` (some centres not stated), the cell viability was 94.4%.

On to `COc1ccc(-c2cc(=O)c3c(OC(C)=O)cc(OC(C)=O)cc3o2)cc1`, for which the cell viability was found to be 96.9%.

For the compound `Oc1ccc([C@H]2Oc3cc(O)cc(O)c3C[C@H]2O)cc1`, the cell viability is 102%.

With `CCCCCCc1ccc(O)cc1O.Nc1c2ccccc2nc2ccccc12`, the cell viability turned out to be 46.4%.

`CCCCCCc1ccc(O)cc1O`: the cell viability amounted to 98.6%.

`Nc1c2c(nc3ccccc13)CCCC2`: the cell viability was determined as 105%.

As for `CC(=O)O[C@@H]1CC(=O)[C@@]2(C)C(CC(=O)[C@]3(C)C2CC[C@@]2(C)[C@H](c4ccoc4)OC(=O)C4OC423)C1(C)C` (some centres not stated), the cell viability worked out at 100%.

As to `O=c1oc2ccccc2c(O)c1Cc1c(O)c2ccccc2oc1=O`, the cell viability was 98.1%.

Take `O=C(O)/C=C/c1ccccc1`: the cell viability was determined as 105%.

With `O=C(O)/C=C/C=C/c1ccccc1`, the cell viability came to 121%.

On to `O=C(/C=C/c1cccc(S(=O)(=O)Nc2ccccc2)c1)NO` [Belinostat (PXD101)], for which the cell viability was 1.86%.

In the case of `COc1ccc2c(c1)OCc1c-2oc2cc(OC)ccc12`, the cell viability was determined as 99%.

Take `O=C(Nc1ccc(OC(F)(F)F)cc1)c1sccc1NCc1ccnc2ccccc12`: the cell viability was found to be 64.7%.

Take `COc1ccc2c(c1)O[C@@H]1COc3cc(OC)c(OC)cc3[C@@H]1C2=O`: the cell viability was 102%.

On to `C=C(C)[C@@H]1CC=C(CO)CC1`, for which the cell viability turned out to be 88.1%.

Regarding `Cc1cc(=O)oc2cc(O)c(O)cc12`, the cell viability was 98.5%.

In the case of `OC[C@H]1O[C@@H](n2cnc3c(NCc4ccco4)ncnc32)[C@H](O)[C@@H]1O`, the cell viability was found to be 5.88%.

`Nc1ncnc2c1ncn2[C@@H]1O[C@H](CO)[C@@H](O)[C@H]1O`: the cell viability worked out at 105%.

As to `Nc1ncnc2c1ncn2[C@@H]1O[C@H](CO)[C@@H](O)[C@@H]1O`, the cell viability amounted to 93.9%.

For `CC(C)CCCC(C)C1CCC2C3=CCC4CC(O)CCC4(C)C3CCC21C` (configuration not stated), the cell viability stood at 93%.

Regarding `COC(=O)CC[C@@H](C)[C@H]1CC[C@H]2[C@@H]3CC[C@@H]4C[C@H](O)CC[C@]4(C)[C@H]3C[C@H](O)[C@]12C`, the cell viability is 97.4%.

With `N=C(N)NCCCCNC(=N)N`, the cell viability was determined as 102%.

Consider `COc1ccc(-c2coc3c(O)c(O)c(OC)cc3c2=O)cc1`, for which the cell viability came to 111%.

Regarding `COc1c(O)cc2c(-c3ccccc3)cc(=O)oc2c1OC`, the cell viability is 92.8%.

As for `COC(=O)Nc1nc2cc(Sc3ccccc3)ccc2[nH]1`, the cell viability turned out to be 41.9%.

Consider `CCCSc1ccc2[nH]c(NC(=O)OC)nc2c1`, for which the cell viability came out at 12.4%.

Turning to `COC(=O)[C@@H]1OC(=O)C2OC23[C@@]1(C)CCC1[C@]2(C)C(C[C@@H](O)[C@]13C)C(C)(C)[C@H](OC(C)=O)C[C@@H]2OC(C)=O` (some centres not stated), the cell viability is 111%.

For the compound `O=C(O)CCCN1C(=O)c2cccc3cccc(c23)C1=O`, the cell viability was 103%.

With `COc1cc2cc3c4cc(OC)c(OC)cc4cc[n+]3c(C)c2cc1OC`, the cell viability is 99.6%.

With `C[C@H]1[C@H](C)CC[C@]2(C(=O)O)CC[C@]3(C)C(=CC[C@@H]4[C@@]5(C)C[C@@H](O)[C@H](O)[C@@](C)(CO)[C@@H]5[C@H](O)C[C@]43C)[C@H]12`, the cell viability came out at 86.8%.

As to `O=C(Nc1ccccc1-c1cn2c(CN3CCNCC3)csc2n1)c1cnc2ccccc2n1`, the cell viability is 95.6%.

Consider `COc1cc(OC)c2c(=O)c(-c3ccc4c(c3)OCO4)coc2c1`, for which the cell viability came out at 127%.

For `COC(=O)C[C@H]1C(C)(C)[C@@H](O)[C@@H]2CC3=C4CC(O)O[C@@H](c5ccoc5)[C@]4(C)CCC3[C@@]1(C)C2=O` (stereo partly drawn) [3,16-DIDEOXYMEXICANOLIDE-3beta-DIOL], the cell viability was determined as 86.1%.

`C#Cc1cccc(Nc2ncnc3cc(OCCOC)c(OCCO)cc23)c1`: the cell viability was 65.1%.

For `COc1cc2c(N3CCN(C(=O)Nc4ccc(OC(C)C)cc4)CC3)ncnc2cc1OCCCN1CCCCC1` [Tandutinib (MLN518)], the cell viability was determined as 73.6%.

For `C#Cc1cccc(Nc2ncnc3cc(OCCOC)c(OCCO)cc23)c1` [OSI-420 (Desmethyl Erlotinib)], the cell viability amounted to 42.9%.

In the case of `C#Cc1cccc(Nc2ncnc3cc(OC)c(OCCCCCCC(=O)NO)cc23)c1`, the cell viability stood at 22.2%.

`COc1cc2ncnc(Nc3cccc(Br)c3)c2cc1OC`: the cell viability stood at 61.8%.

With `COc1ccc(-c2cc(=O)c3c(O)cc(OC)cc3o2)cc1`, the cell viability turned out to be 110%.

Regarding `CC(=O)C12OC(C)(c3ccccc3)OC1CC1C3CCC4=CC(=O)CCC4(C)C3CCC12C` (configuration not stated), the cell viability turned out to be 89.4%.

For `CCC(C)C(=O)OC1[C@@H]2CC3=C4CC(=O)O[C@@H](c5ccoc5)[C@]4(C)CCC3[C@@](C)(C2=O)[C@@H](CC(=O)OC)C1(C)C` (some centres not stated), the cell viability is 99.4%.

For `CC(C)CCC[C@@H](C)[C@H]1CC[C@H]2[C@@H]3C[C@@H](O)[C@@]4(O)C[C@@H](O)CC[C@]4(C)[C@H]3CC[C@]12C` [CHOLESTAN-3beta,5alpha,6beta-TRIOL], the cell viability is 102%.
